“And” between values parts separate entries of the source, which are not always exact repeats. Equal values may be shown once. About 83,000 compounds went through this panel and 20% of them were active in at least one assay; those are over-represented in the sample as a whole.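 How to read the values: 0–100, growth inhibition (40 = 60% inhibited); 0, no net growth; -100 to 0, cell death (-40 = 40% of starting cells died; -100 = all dead).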 The source made the active and inactive calls. Rule for the calls: active = growth percent below 10; inactive = the rest.
Assays:
Assay in all cases: NCI-60 one-dose screen, 48 h (100 = growth as untreated, 0 = no growth, -100 = all killed)
Conditions in all cases: 10 µM
NCI-H23 lung = tested on: NCI-H23 lung
NCI-H522 lung = tested on: NCI-H522 lung
MDA-MB-231 breast = tested on: MDA-MB-231 breast
M14 melanoma = tested on: M14 melanoma
SK-MEL-5 melanoma = tested on: SK-MEL-5 melanoma
UACC-62 melanoma = tested on: UACC-62 melanoma
LOX IMVI melanoma = tested on: LOX IMVI melanoma
MOLT-4 leukemia = tested on: MOLT-4 leukemia
SR leukemia = tested on: SR leukemia
OVCAR-8 ovarian = tested on: OVCAR-8 ovarian
OVCAR-5 ovarian = tested on: OVCAR-5 ovarian
OVCAR-4 ovarian = tested on: OVCAR-4 ovarian
SK-OV-3 ovarian = tested on: SK-OV-3 ovarian
IGROV1 ovarian = tested on: IGROV1 ovarian
HS 578T breast = tested on: HS 578T breast
T-47D breast = tested on: T-47D breast
SW-620 colon = tested on: SW-620 colon
MCF7 breast = tested on: MCF7 breast
HCT-116 colon = tested on: HCT-116 colon
KM12 colon = tested on: KM12 colon

Measured: growth

COC1[C@@H]2C[C@H]3C(C)(C)O[C@@](C/C=C(/C)C(=O)O)(C2=O)[C@]32Oc3c(CC=C(C)C)c4c(c(O)c3C(=O)[C@H]12)C=CC(C)(C)O4 (some centres undefined)
active: NCI-H23 lung -64.5% | NCI-H522 lung -68.6% | MDA-MB-231 breast -18.3% | M14 melanoma -53.9% | SK-MEL-5 melanoma -98.4% | UACC-62 melanoma -70% | LOX IMVI melanoma -97.2% | MOLT-4 leukemia -8.14% | SR leukemia 1.28% | OVCAR-8 ovarian -58.5% | OVCAR-5 ovarian -40% | OVCAR-4 ovarian -33.7% | IGROV1 ovarian -26% | T-47D breast -27.2% | SW-620 colon -14.7% | MCF7 breast -78.8% | HCT-116 colon -61.4% | KM12 colon -84.3%
inactive: SK-OV-3 ovarian 13.7% | HS 578T breast 22.9%

CCCCCCCCCC(=O)N[C@@](C)(CC)C(=O)N1CCC[C@H]1C(=O)N[C@@H](CC(C)C)C(=O)N[C@@](C)(CC)C(=O)N[C@@H](CCC(N)=O)C(=O)N[C@H](CCC(N)=O)C(=O)NC(C)(C)C(=O)NC(C)(C)C(=O)N[C@@H](CCC(N)=O)C(=O)N[C@H](CC(C)C)C(=O)N[C@H](CO)CC(C)C
active: NCI-H23 lung -78.3% and -84.7% | NCI-H522 lung -84% and -82.6% | MDA-MB-231 breast -92.2% and -98.5% | M14 melanoma -80.7% and -65.5% | SK-MEL-5 melanoma -94.2% and -97.9% | UACC-62 melanoma -90.6% and -99.6% | LOX IMVI melanoma -87.8% and -92.7% | MOLT-4 leukemia -50.5% and -25.3% | OVCAR-8 ovarian -74.1% and -63.2% | OVCAR-5 ovarian -98.7% and -100% | OVCAR-4 ovarian -38.1% and -35.2% | SK-OV-3 ovarian -77.5% and -56.9% | IGROV1 ovarian -84.9% and -85.5% | HS 578T breast -70.1% and -58.6% | T-47D breast -6.91% and -59.3% | SW-620 colon -79.7% and -77.5% | MCF7 breast -76.7% and -77.6% | HCT-116 colon -66.1% and -29% | KM12 colon -90.6% and -93.5%
-31.3% (active) and 16.2% (inactive): SR leukemia

Cc1ccc(CNc2nc3ccc(OC/C(=C/F)CN)cc3o2)cn1
inactive: NCI-H23 lung 88.4% | MDA-MB-231 breast 79.6% | M14 melanoma 99.8% | SK-MEL-5 melanoma 98% | UACC-62 melanoma 90.8% | LOX IMVI melanoma 88.4% | MOLT-4 leukemia 99.8% | SR leukemia 101% | OVCAR-8 ovarian 108% | OVCAR-5 ovarian 103% | OVCAR-4 ovarian 88.1% | SK-OV-3 ovarian 105% | IGROV1 ovarian 78.5% | HS 578T breast 101% | T-47D breast 101% | SW-620 colon 97.6% | MCF7 breast 88.8% | HCT-116 colon 100% | KM12 colon 103%

CC1=C2C(=C[C@@](C)(COS(C)(=O)=O)[C@@H]2O)C(=O)[C@](C)(O)C12CC2
active: NCI-H23 lung -18.5% | NCI-H522 lung -6.78% | MDA-MB-231 breast 8.84% | M14 melanoma -8.82% | SK-MEL-5 melanoma -18% | UACC-62 melanoma -67.1% | LOX IMVI melanoma -3.47% | SR leukemia 2.86% | OVCAR-5 ovarian 1.82% | OVCAR-4 ovarian -0.135% | SK-OV-3 ovarian -13.9% | IGROV1 ovarian 8.2% | HS 578T breast -9.58% | T-47D breast -0.976% | MCF7 breast 3.13% | HCT-116 colon 4.67% | KM12 colon -3.28%
inactive: MOLT-4 leukemia 10.4% | OVCAR-8 ovarian 12.5% | SW-620 colon 11.7%

COC(=O)[C@H]1[C@@H](O)[C@@]2(O)c3c(OC)cc(OC)cc3O[C@@]2(c2ccc(OC)cc2)[C@@H]1c1ccccc1
inactive: SR leukemia 13.2%
active: NCI-H23 lung -12% | NCI-H522 lung -28.7% | MDA-MB-231 breast -5.45% | M14 melanoma -1.79% | SK-MEL-5 melanoma -55.8% | UACC-62 melanoma -14.9% | LOX IMVI melanoma -38.6% | MOLT-4 leukemia 2.37% | OVCAR-8 ovarian -11.6% | OVCAR-5 ovarian -6.47% | OVCAR-4 ovarian 2.23% | SK-OV-3 ovarian -12.2% | IGROV1 ovarian -17.3% | HS 578T breast -5.48% | T-47D breast -11.7% | SW-620 colon 3.66% | MCF7 breast -0.926% | HCT-116 colon -6.31% | KM12 colon 3.23%

CC(C)=CCc1c2c(c(O)c3c1O[C@]14C(=C[C@@H]5C[C@H]1C(C)(C)O[C@@]4(C/C=C(/C)C(=O)O)C5=O)C3=O)C=CC(C)(C)O2
active: NCI-H23 lung -45.4% | NCI-H522 lung -70.9% | MDA-MB-231 breast -56.1% | M14 melanoma -50.1% | SK-MEL-5 melanoma -98.9% | UACC-62 melanoma -69.4% | LOX IMVI melanoma -95.6% | MOLT-4 leukemia -15.6% | SR leukemia -3.62% | OVCAR-8 ovarian -59.4% | OVCAR-5 ovarian -80.5% | OVCAR-4 ovarian -63.6% | SK-OV-3 ovarian -38.9% | IGROV1 ovarian -55.2% | HS 578T breast -11.1% | T-47D breast -40.7% | SW-620 colon -75.1% | MCF7 breast -61% | HCT-116 colon -71.5% | KM12 colon -73.4%

Reference: PubChem BioAssay (NCI)
